Here are results for eight compounds from PubChem BioAssay (NCI).

Holding throughout (assay): NCI-60 one-dose screen, 48 h (100 = growth as untreated, 0 = no growth, -100 = all killed)
For one experiment, the system named is HCT-15 colon. As to conditions: 10 µM unless noted.
Another experiment concerns HT29 colon. Particulars: 10 µM unless noted.
Another experiment has as its system SNB-75 CNS. As to conditions: 10 µM unless noted.
The next experiment has as its system SNB-19 CNS. Particulars: 10 µM unless noted.
A further experiment concerns U251 CNS. Particulars: 10 µM unless noted.
A further experiment deals with PC-3 prostate. Particulars: 10 µM unless noted.
A further experiment deals with UACC-62 melanoma. Particulars: 10 µM unless noted.
The next experiment relates to LOX IMVI melanoma. Particulars: 10 µM.
The subject of another experiment is SK-MEL-28 melanoma. Particulars: 10 µM unless noted.
The next experiment concerns SK-MEL-2 melanoma. As to conditions: 10 µM unless noted.
The subject of a further experiment is EKVX NSCLC. As to conditions: 10 µM unless noted.
Another experiment relates to SN12C renal. As to conditions: 10 µM unless noted.
The test system of a further experiment is UO-31 renal. Particulars: 10 µM unless noted.
The test system of the next experiment is TK-10 renal. Particulars: 10 µM unless noted.
The subject of the next experiment is ACHN renal. As to conditions: 10 µM unless noted.
Another experiment deals with CAKI-1 renal. Particulars: 10 µM unless noted.
The subject of another experiment is A498 renal. As to conditions: 10 µM unless noted.
In a further experiment the test system is CCRF-CEM leukemia. As to conditions: 10 µM unless noted.
A further experiment concerns SK-MEL-5 melanoma. Particulars: 10 µM unless noted.
Another experiment has as its system MOLT-4 leukemia. Particulars: 10 µM unless noted.

About 83,000 compounds went through this panel and 20% of them were active in at least one assay; those are over-represented in the sample as a whole.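 Treatment: one concentration, 48 hours, 96-well format. Scoring: percent growth, with anything below 10 considered active.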 Values without a mark were called inactive. Activity calls are given as the source filed them.

In the case of `CN1CCN(c2ccc3c(c2)nc(NNC(=O)c2cnccn2)c2cccn23)CC1`, the growth in the experiment with HCT-15 colon is -51% (active); in the experiment with HT29 colon it was 6.95% (active); with SNB-75 CNS, 28.7%; in the experiment with SNB-19 CNS, 20%; in the experiment with U251 CNS, -19.1% (active); in the experiment on PC-3 prostate, 11.7%. The growth was -17.9% (active) in the experiment on UACC-62 melanoma; -43.8% (active) in the experiment with LOX IMVI melanoma; -15% (active) in the experiment on SK-MEL-28 melanoma; -69% (active) in the experiment on SK-MEL-2 melanoma; -46.8% (active) with EKVX NSCLC; 0.109% (active) with SN12C renal. The growth was -77.9% (active) with UO-31 renal; -74.5% (active) in the experiment with TK-10 renal; -85.8% (active) with ACHN renal; -74% (active) in the experiment on CAKI-1 renal; -84.7% (active) in the experiment with A498 renal; 13.8% in the experiment with CCRF-CEM leukemia.

On to `COc1ccc(C(=O)/C=C/c2cccc(Cl)c2)cc1S(N)(=O)=O`, for which the growth was -89.9% (active) in the experiment with HCT-15 colon; 0.678% (active) in the experiment with HT29 colon; 29.5% in the experiment on SNB-75 CNS; 0.182% (active) in the experiment on SNB-19 CNS; -97.1% (active) with U251 CNS; 31.7% in the experiment on PC-3 prostate. The growth in the experiment on UACC-62 melanoma was -3.37% (active); in the experiment with LOX IMVI melanoma, -87.4% (active); in the experiment with SK-MEL-28 melanoma, -25.7% (active); with SK-MEL-2 melanoma it was 80.9%; in the experiment on EKVX NSCLC, -73.5% (active); with SN12C renal, -25.3% (active). The growth with UO-31 renal was -67.6% (active); in the experiment with TK-10 renal, -86.1% (active); in the experiment on ACHN renal, -89.3% (active); with CAKI-1 renal, -9.94% (active); in the experiment on A498 renal, 111%; in the experiment on CCRF-CEM leukemia it was 6.96% (active).

`NS(=O)(=O)c1ccc(-n2cc(-c3cccc(NC(=O)c4cc(N5CCOCC5)cc(C(F)(F)F)c4)c3)nn2)cc1`: the growth is 105% with HCT-15 colon; 103% with HT29 colon; 33.1% with SNB-75 CNS; 40.8% with SNB-19 CNS; 7.62% (active) in the experiment on U251 CNS; 70.6% in the experiment on PC-3 prostate. The growth in the experiment with UACC-62 melanoma is 41.1%; in the experiment on LOX IMVI melanoma, 46.8%; with SK-MEL-28 melanoma it was 36.9%; in the experiment with SK-MEL-2 melanoma it was 61.9%; with EKVX NSCLC it was 70.5%; in the experiment with SN12C renal it was 35.1%. Besides, the growth was 80.3% with UO-31 renal; 86.3% in the experiment with TK-10 renal; 80.4% with ACHN renal; 57% in the experiment with CAKI-1 renal; 104% in the experiment on A498 renal; 93.9% in the experiment on CCRF-CEM leukemia.

In the case of `O=C1C(=Nc2ccc(F)c(Cl)c2)c2cccc3cccc1c23`, the growth with HCT-15 colon is 8.52% (active); in the experiment on HT29 colon, 5.96% (active); in the experiment with SNB-75 CNS, 66.5%; in the experiment with SNB-19 CNS it was 71.2%; in the experiment on U251 CNS, 24.7%; in the experiment on PC-3 prostate, 77.9%. Moreover, the growth with UACC-62 melanoma was 52.8%; in the experiment on LOX IMVI melanoma, 46.9%; with SK-MEL-28 melanoma, 57.9%; with SK-MEL-2 melanoma, 97.5%; in the experiment with EKVX NSCLC, 75.5%; in the experiment with SN12C renal, 57.3%. In addition, the growth with UO-31 renal was 38.2%; in the experiment on TK-10 renal, 111%; with ACHN renal it was 32.2%; in the experiment on CAKI-1 renal it was 55.4%; in the experiment with A498 renal it was 118%; with CCRF-CEM leukemia, 6.25% (active).

Consider `Nc1n[nH]c2cccc(C#Cc3cccc(NC(=O)c4cccc(Cl)c4)c3)c12`, for which the growth with HCT-15 colon was 20%; with HT29 colon, 37.8%; in the experiment with SNB-75 CNS, 35.7%; with SNB-19 CNS, 55.2%; with U251 CNS it was 46.1%; in the experiment on PC-3 prostate it was 20.5%. Also, the growth in the experiment on UACC-62 melanoma was 32.4%; in the experiment with LOX IMVI melanoma it was 17.7%; with SK-MEL-28 melanoma it was 42.5%; in the experiment with SK-MEL-2 melanoma, 12.7%; in the experiment with EKVX NSCLC, 44.9%; with SN12C renal, 28.5%. For the same compound, the growth in the experiment on UO-31 renal is 21.5%; in the experiment on TK-10 renal, 49.9%; in the experiment on ACHN renal it was 18.2%; in the experiment with CAKI-1 renal, 18.8%; in the experiment with A498 renal, 50.4%; in the experiment on CCRF-CEM leukemia, 15%.

Regarding `COc1ccc(NC(=O)Cn2c3c(sc2=O)[C@H]2[C@@H](O)[C@@H](O)[C@H](O)[C@@H]2CS3)cc1`, the growth was 104% in the experiment with HCT-15 colon; 110% with HT29 colon; 88.5% with SNB-75 CNS; 106% in the experiment on SNB-19 CNS; 99.7% with U251 CNS; 106% in the experiment with SK-MEL-5 melanoma. Further, the growth in the experiment with UACC-62 melanoma was 99.8%; with SK-MEL-28 melanoma, 103%; in the experiment with SK-MEL-2 melanoma it was 101%; in the experiment on EKVX NSCLC, 97.4%; with SN12C renal, 98.8%; in the experiment on UO-31 renal, 90.2%. Further, the growth was 112% with TK-10 renal; 96.6% in the experiment on ACHN renal; 97.2% in the experiment on CAKI-1 renal; 111% with A498 renal; 108% in the experiment with MOLT-4 leukemia.

On to `COc1cccc(/C=C/C(=O)c2ccc(OC)c(S(N)(=O)=O)c2)c1`, for which the growth with HCT-15 colon is -7.46% (active); in the experiment with HT29 colon, 4.06% (active); in the experiment on SNB-75 CNS, 20.6%; in the experiment with SNB-19 CNS it was 27%; in the experiment on U251 CNS, -31.2% (active); in the experiment with PC-3 prostate, 48%. The growth is 52.6% in the experiment with UACC-62 melanoma; -69.9% (active) in the experiment with LOX IMVI melanoma; 60.8% in the experiment on SK-MEL-28 melanoma; 96.5% in the experiment on SK-MEL-2 melanoma; 49.4% in the experiment with EKVX NSCLC; 2.53% (active) with UO-31 renal. For the same compound, the growth in the experiment with ACHN renal was -40.4% (active); in the experiment on CAKI-1 renal, 26.5%; with A498 renal, 115%; in the experiment on CCRF-CEM leukemia, 2.26% (active).

Turning to `CC(=O)N1CCN(Cc2ccc3c(NNC(=O)c4cnccn4)nc4cc(F)ccc4n23)CC1`, the growth was 30.3% in the experiment on HCT-15 colon; 35.9% in the experiment with HT29 colon; 65.7% in the experiment on SNB-75 CNS; 25.4% with SNB-19 CNS; 13.1% in the experiment with U251 CNS; 40.9% in the experiment with PC-3 prostate. In addition, the growth is 9.03% (active) in the experiment with UACC-62 melanoma; 10.3% in the experiment on LOX IMVI melanoma; 30.4% with SK-MEL-28 melanoma; 43.5% in the experiment on SK-MEL-2 melanoma; 16.2% in the experiment with EKVX NSCLC; 21.4% in the experiment on SN12C renal. Besides, the growth in the experiment with UO-31 renal was 10.6%; with TK-10 renal, 30.3%; in the experiment with ACHN renal it was 11%; in the experiment on CAKI-1 renal, 13.1%; in the experiment with A498 renal, 50.2%; in the experiment on CCRF-CEM leukemia, 9.27% (active).
